Source: PubChem
Hits are enriched below; roughly 4.1% of the tested compounds scored in any of these assays.
HIV Env fusion: HIV envelope-mediated fusion inhibition; HeLa-JRFL Env/CEM21 cell fusion, luciferase; AID 651610; 360,000 tested, 1.1% active; inhibition, % at 12.3 µM;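 active = mean replicate inhibition score of at least 50 and every replicate individually at or above 50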;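 note: 0% = plate neutral controls and 100% = maraviroc near 300 nM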
Casp6 inh: caspase-6 (human) enzyme inhibition; inhibition, % at 12.5 µM; purified caspase-6, Z-VEID-R110 cleavage fluorescence; 350,000 tested, 0.53% active; AID 686996; P55212;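 active = mean inhibition across replicates at least about 35%, with every replicate also reaching that limit, limit read from the data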;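 note: 0% = median of neutral control wells and 100% = no fluorescence left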
ALR H2O2 inh: human ALR oxidase inhibition via reduced H2O2; P55789; purified ALR, DTT oxidation, H2O2 HRP-luminol luminescence; inhibition, % (no concentration beside the values); 290,000 tested, 3.8% active;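 active = mean replicate inhibition above about 79%, with every replicate also reaching it, limit read from the data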
NSD2 HMT inh: NSD2 (human) methyltransferase inhibition. O96028. NSD2 peptide methylation, AlphaScreen, 120 min. inhibition, % at 12.5 µM. 310,000 tested, 0.54% active; in the data active = inhibition above about 50%
Target sequence (O96028 whole entry, looked up): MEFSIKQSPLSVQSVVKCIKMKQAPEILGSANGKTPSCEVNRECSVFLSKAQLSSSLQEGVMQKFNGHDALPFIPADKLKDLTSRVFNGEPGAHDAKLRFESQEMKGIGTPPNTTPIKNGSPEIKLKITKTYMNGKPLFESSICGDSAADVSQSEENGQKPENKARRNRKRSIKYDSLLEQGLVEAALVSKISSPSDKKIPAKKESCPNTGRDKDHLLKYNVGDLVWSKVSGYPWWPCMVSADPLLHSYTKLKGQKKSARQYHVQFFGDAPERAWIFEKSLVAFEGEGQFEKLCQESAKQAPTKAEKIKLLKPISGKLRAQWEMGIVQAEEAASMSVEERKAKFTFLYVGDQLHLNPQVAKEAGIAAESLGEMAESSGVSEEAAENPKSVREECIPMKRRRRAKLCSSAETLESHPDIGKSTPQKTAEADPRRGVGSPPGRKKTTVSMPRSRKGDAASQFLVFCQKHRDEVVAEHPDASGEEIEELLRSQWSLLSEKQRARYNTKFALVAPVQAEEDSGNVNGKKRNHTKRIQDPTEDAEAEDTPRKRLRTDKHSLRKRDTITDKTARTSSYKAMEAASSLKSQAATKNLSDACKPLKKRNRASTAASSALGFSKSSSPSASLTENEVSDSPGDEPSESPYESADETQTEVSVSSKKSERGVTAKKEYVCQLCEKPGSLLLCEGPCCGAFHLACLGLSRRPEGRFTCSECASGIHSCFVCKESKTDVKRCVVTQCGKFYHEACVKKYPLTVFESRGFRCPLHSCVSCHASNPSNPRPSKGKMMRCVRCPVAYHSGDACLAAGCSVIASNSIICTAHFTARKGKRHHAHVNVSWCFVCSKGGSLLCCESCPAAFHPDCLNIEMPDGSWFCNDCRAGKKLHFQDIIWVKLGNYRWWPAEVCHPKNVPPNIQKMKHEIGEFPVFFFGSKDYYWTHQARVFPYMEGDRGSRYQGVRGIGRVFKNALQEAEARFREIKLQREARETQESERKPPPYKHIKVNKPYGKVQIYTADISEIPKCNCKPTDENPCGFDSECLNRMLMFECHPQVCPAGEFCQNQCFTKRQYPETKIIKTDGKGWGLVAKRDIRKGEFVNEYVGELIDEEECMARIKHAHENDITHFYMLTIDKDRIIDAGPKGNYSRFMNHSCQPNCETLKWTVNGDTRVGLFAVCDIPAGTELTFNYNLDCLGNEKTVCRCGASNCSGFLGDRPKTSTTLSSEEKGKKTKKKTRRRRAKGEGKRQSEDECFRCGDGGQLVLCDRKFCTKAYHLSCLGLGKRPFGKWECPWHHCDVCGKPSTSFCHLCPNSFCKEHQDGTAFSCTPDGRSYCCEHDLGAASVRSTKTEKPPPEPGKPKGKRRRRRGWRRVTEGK
CFTR F508del cor: CFTR F508del correction in bronchial cells; CFBE cells, YFP halide quenching; stimulated with forskolin plus potentiator P3; % fluorescence drop versus neutral controls; AID 720511; activity (quench increase), % at 7.58 µM; 350,000 tested, 0.36% active;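 active = mean added fluorescence quench of at least 8% versus neutral control, with both replicates also reaching 8%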;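 note: cells transiently co-express mutant CFTR-F508del with the halide-sensitive YFP; corrector assay measuring rescue of mutant channel to the surface after 24 h compound exposure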
PglD DTNB: inhibitors of Campylobacter jejuni PglD acetyltransferase | 360,000 tested, 0.098% active | purified PglD enzyme, DTNB colorimetric CoA detection | inhibition, % at 12.5 µM | AID 602405; in the data active = inhibition above about 16%, passing the limit was not always enough
Active calls of the source: *; nt = no result given; [ ] = another dose, or the depositor's remark.

SMILES | HIV Env fusion | Casp6 inh | ALR H2O2 inh | NSD2 HMT inh | CFTR F508del cor | PglD DTNB
COc1cc([C@H]2Oc3cc([C@H]4Oc5cc(O)cc(O)c5C(=O)[C@@H]4O)ccc3O[C@@H]2CO)ccc1O | 7 | 11 | 99* | nt | -1 | 8
Cc1ccc(S(=O)(=O)Nc2ccc(O)c3ccccc23)c(C)c1 | 0 | 6 | 95* | 3 | -1 | -8
CCOC(=O)C1CCN(Cc2cn[nH]c2-c2ccc(C)cc2)CC1 | -18 | nt | -11 | 0 | nt | nt
COc1ccc(N[C@@H]2CCN3C(=O)c4ccccc4[C@@H]3C[C@H]2O)cc1 | 16 | 6 | nt | nt | 1 | -4
Cc1cc(Nc2ccccc2Cl)c2ccccc2n1 | 10 | 2 | nt | -1 | -5 | -2
COc1ccc(NC(=O)N(C)C[C@H]2OCCCC[C@H](C)Oc3ccc(NC(=O)CCC(F)(F)F)cc3C(=O)N([C@H](C)CO)C[C@@H]2C)cc1 | -6[16.7 µM] | -1 | nt | nt | 2 | -2
COc1ccccc1NC(=O)CSC(N)=O | nt | nt | 99* | 1 | nt | nt
O=C(C[C@@H]1CC[C@H](NS(=O)(=O)c2ccc(F)cc2)[C@@H](CO)O1)NCc1ccc(Cl)c(Cl)c1 | -4[16.7 µM] | 0 | nt | nt | -1 | -6
Nc1cccnc1Oc1ccc(F)cc1F | 10 | 46* | -16 | -4 | -2 | nt
C[C@H](CO)N1C[C@H](C)[C@H](CN(C)C(=O)Nc2cc(F)ccc2F)Oc2cc(/C=C/c3ccccc3)ccc2S1(=O)=O | 33[16.7 µM] | -1 | nt | nt | 3 | -3
CN1C(=O)NC(c2ccccc2Cl)C2=C1CC(C)(C)CC2=O (configuration not stated) | -3 | 1 | -8 | 8 | 1 | -1
CCN(CC)S(=O)(=O)c1ccc(NC(=O)COC(=O)c2ccc(-n3nc(C)cc3C)cc2)cc1 | nt | 3 | -3 | 0 | 1 | -3
O=C(NNc1cccc(Cl)n1)c1cccnc1Cl | 18 | 3 | -6 | -1 | -1 | nt
O=C(OCC(=O)N1CCN(c2ccccc2)CC1)c1ccccn1 | 3 | nt | 74 | -3 | nt | 3
N#C/C(=N\Nc1c(Cl)cccc1Cl)C(=O)NN | -108 | nt | 98* | 2 | nt | 0
N#Cc1c2n(c3c(=S)nc[nH]c13)CCCCC2 | nt | nt | 93* | nt | nt | nt
CCNC(=O)C[C@H]1CC[C@@H]2[C@H](COc3ccc(NC(=O)Cc4cccs4)cc3C(=O)N2C)O1 | -5[16.7 µM] | 1 | nt | nt | -1 | -2
O=C(Nc1ccc(Cl)cc1)N[C@@H]1CC[C@@H](CCn2cc(-c3ccccc3F)nn2)O[C@H]1CO | -1[16.7 µM] | -3 | nt | nt | 2 | -1
Cc1cc(SCC(=O)c2ccc(O)c(O)c2)n2nc(C)c(-c3ccccc3)c2n1 | 34 | 39* | 96* | 11 | 0 | 0
O=C(C[C@H]1C=C[C@@H](NC(=O)C2CCOCC2)[C@H](CO)O1)NCC1CCCCC1 | -10[16.7 µM] | -4 | nt | nt | -2 | 1
O=C(NC1CCCC1)c1ccccc1OCc1ccccc1 | 20 | -1 | 1 | -5 | -3 | 7
CC(=O)Nc1ccc(S(=O)(=O)N(C)Cc2ccccc2)cc1 | -4 | 3 | 10 | -1 | 2 | nt
O=C(Nc1ccc(S(=O)(=O)N2CCCC2)cc1)c1cnccn1 | -11 | -2 | nt | -2 | 0 | 0
CCC(=O)Nc1ccc2c(c1)C(=O)N(C)C[C@@H](OC)[C@H](C)CN(Cc1ccccc1OC)[C@@H](C)CO2 | -1[16.7 µM] | -1 | nt | nt | nt | -4
COc1ccc(/C=N/NC(=O)c2[nH]c3ccc(Cl)cc3c2-c2ccccc2)c(C(=O)O)c1OC | -22 | 0 | 98* | -4 | 0 | 0
SMILES | HIV Env fusion | Casp6 inh | ALR H2O2 inh | NSD2 HMT inh | CFTR F508del cor | PglD DTNB
COc1ccc(C2c3[nH]c4ccccc4c3C[C@H]3C(=O)N(c4ccccc4C(=O)NCCN4CCOCC4)C(=O)N23)cc1 (some centres not stated) | nt | -3 | -6 | nt | -2 | -2
CC(C)=C1SC(N2CCN(c3ccc(C)cc3)CC2)=NC1=O | nt | nt | 94* | -2 | nt | -2
O=C(NCc1ccco1)c1ccccc1Nc1ccc(F)cc1 | 27 | nt | 99* | 5 | nt | 1
COc1ccc(C(=O)Nc2ccc3c(c2)OC[C@@H](C)NC[C@H](C)[C@@H](OC)CN(C)C3=O)cc1 | 6[16.7 µM] | -7 | nt | nt | 3 | -3
C[C@@H]1CN([C@H](C)CO)C(=O)c2cc(C#CC3(O)CCCC3)cnc2O[C@H]1CN(C)C(=O)C1CCOCC1 | nt | 1 | nt | nt | -3 | -2
O=C(CSc1nc2ccccc2s1)NCc1cc([N+](=O)[O-])ccc1O | nt | 3 | 99* | nt | -1 | -7
Cc1cc(C)nc(N/N=C/C2=C(N3CCOCC3)C(=C\c3ccc(Cl)cc3)/CC2)n1 | -26 | nt | 98* | 3 | nt | nt
CNC(=O)C[C@H]1CC[C@@H]2[C@@H](COc3ccc(NC(=O)c4ccccc4OC)cc3C(=O)N2C)O1 | -31[16.7 µM] | 0 | nt | nt | -2 | 1
CC1(C)CC(=O)C(Sc2nnc(-c3ccc(NS(C)(=O)=O)cc3)n2Cc2ccco2)C(=O)C1 | nt | nt | 92* | 1 | nt | -2
O=[N+]([O-])c1cc(Cc2ccccc2)cc(C=Nc2ccc(N3CCOCC3)cc2)c1O | nt | nt | 97* | 1 | nt | nt
COc1cccc(-c2cnc3c(c2)C(=O)N([C@@H](C)CO)C[C@@H](C)[C@@H](CN(C)C(=O)Nc2ccccc2F)O3)c1 | 6[16.7 µM] | 0 | nt | nt | 1 | 5
CCCC(=O)N1CCC2(CC1)CN(C(=O)CC)[C@H](CO)c1c2c2ccc(OC)cc2n1C | nt | 5 | nt | nt | -2 | nt
O=C(Nc1cccnc1)c1ccc2ccccc2c1O | -45 | 3 | 91* | 9 | 1 | 3
Cc1cc(C(=O)CSc2nnc(N)s2)c(C)n1C1CC1 | -22 | 5 | 98* | 8 | 0 | 1
CC(=O)Nc1ccc(-c2csc(NNC(=O)c3ccccc3)n2)cc1 | -1 | 17 | 100* | 3 | 0 | nt
CC(=O)Nc1ccc(S(=O)(=O)NNC(=O)C(=O)NNc2ccccn2)cc1 | 4 | -4 | nt | nt | -1 | -6
COc1cc(OC)c2c(c1)OC(c1ccc(OC)c(OC)c1)C(O)C2=O (configuration not stated) | 6 | -1 | nt | nt | 2 | -2
COc1ccc2oc3cc(C)[n+]([O-])c(-c4ccc(C)cc4)c3c2c1 | 28 | nt | 93* | -1 | nt | 5
